Several values for one entry are separate records, joined by “and”; a condition that tells them apart may be missing. Identical values can stand only once. Among all 5,500 compounds or so, about 2,000 (36%) were called active. About 18% were inconclusive and are not listed. Rule as the data show it: active = normalized growth mostly below about 0.91 (no sharp cut-off); inconclusive = no clear call, values can overlap the other calls; inactive = mostly above about 0.92. Some of the results follow.
Assay: chemical genetic growth profiling, strain panel (AID 1159580);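 also: tested at 20 µM; growth read once vehicle control cultures reached saturation at 30 °C; 1 = growth at the plate median or of vehicle wells; lower values mean less growth of the strain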
Conditions: S. cerevisiae deletion strains, growth OD

Measured: normalized growth

CN(C)CCN(Cc1ccccc1)c1ccccn1
inactive: locus YAL013W, strain DEP1, hits give low values 0.988 | locus YAL021C, strain ccr4, hits give low values 1.01 | locus YAL026C, strain drs2, hits give low values 1.01 | locus YAL030W, strain snc1, hits give low values 1.02 | locus YBL061C, strain skt5, hits give low values 1.01 | locus YBR009C, strain hhf1, hits give low values 0.963 | locus YBR021W, strain FUR4, hits give low values 0.99 | locus YBR023C, strain chs3, hits give low values 1.01 | locus YBR171W, strain sec66, hits give low values 1.02 | locus YBR229C, strain ROT2, hits give low values 1.01 | locus YBR231C, strain swc5, hits give low values 1.02 | locus YBR279W, strain paf1, hits give low values 1.01 | locus YCL011C, strain gbp2, hits give low values 1 | locus YCL016C, strain dcc1, hits give low values 0.997 | locus YCL029C, strain bik1, hits give low values 0.972 | locus YCL061C, strain MRC1, hits give low values 1.03 | locus YCL069W, strain vba3, hits give low values 1.01 | locus YCR088W, strain abp1, hits give low values 0.997 | locus YDL005C, strain med2, hits give low values 1.01 | locus YDL035C, strain GPR1, hits give low values 1.01 | locus YDL040C, strain nat1, hits give low values 1.02 | locus YDL074C, strain BRE1, hits give low values 1.02 | locus YDL101C, strain DUN1, hits give low values 0.987 | locus YDL134C, strain PPH21, hits give low values 1 | locus YDL185W, strain tfp1, hits give low values 0.946 | locus YDL192W, strain arf1, hits give low values 0.98 | locus YDR001C, strain nth1, hits give low values 1.01 | locus YDR069C, strain doa4, hits give low values 1.03 | locus YDR101C, strain arx1, hits give low values 0.988 | locus YDR137W, strain rgp1, hits give low values 1.01 | locus YDR150W, strain NUM1, hits give low values 0.981 | locus YDR159W, strain sac3, hits give low values 0.981 | locus YDR162C, strain NBP2, hits give low values 0.989 | locus YDR195W, strain ref2 1.02 | locus YDR297W, strain sur2, hits give low values 1.02 | locus YDR318W, strain mcm21, hits give low values 1.01 | locus YDR334W, strain swr1, hits give low values 1.01 | locus YDR335W, strain msn5, hits give low values 1.02 | locus YDR388W, hits give low values 1 | locus YDR392W, strain spt3, hits give low values 0.999 | locus YDR502C, strain sam2, hits give low values 1.02 | locus YEL003W, strain gim4, hits give low values 1.02 | locus YEL037C, strain rad23, hits give low values 1.02 | locus YEL061C, strain CIN8 (second series), hits give low values 1.02 | locus YEL061C, strain CIN8, hits give low values 0.992 | locus YER015W, strain faa2, hits give low values 1.01 | locus YER016W, strain bim1, hits give low values 0.964 | locus YER110C, hits give low values 0.973 | locus YER111C, strain swi4, hits give low values 1.02 | locus YER155C, strain BEM2 (second series), hits give low values 1.05 | locus YER155C, strain BEM2, hits give low values 1 | locus YER167W, strain BCK2, hits give low values 0.996 | locus YFR010W, strain ubp6, hits give low values 1.03 | locus YGL078C, strain dbp3, hits give low values 0.991 | locus YGL086W, strain mad1, hits give low values 0.992 | locus YGL167C, strain pmr1, hits give low values 1.01 | locus YGL173C, strain kem1, hits give low values 1.03 | locus YGL227W, strain vid30, hits give low values 1.01 | locus YGL240W, strain doc1, hits give low values 1.04 | locus YGL248W, strain PDE1, hits give low values 1.01 | locus YGL253W, strain hxk2, hits give low values 1 | locus YGR078C, strain PAC10, hits give low values 0.988 | locus YGR135W, strain pre9, hits give low values 1.01 | locus YGR229C, strain SMI1, hits give low values 1 | locus YGR252W, strain gcn5, hits give low values 1.14 | locus YHR013C, strain ard1, hits give low values 0.984 | locus YHR027C, strain rpn1, hits give low values 1 | locus YHR030C, strain SLT2, hits give low values 0.968 and 0.97 | locus YHR079C, strain IRE1 (second series), hits give low values 0.999 | locus YHR079C, strain IRE1, hits give low values 0.953 | locus YHR094C, strain hxt1, hits give low values 0.967 | locus YHR129C, strain ARP1, hits give low values 0.994 | locus YHR142W, strain chs7, hits give low values 1.01 | locus YHR200W, strain rpn10, hits give low values 1 | locus YIL066C, strain RNR3, hits give low values 1 | locus YIL073C, strain SPO22, hits give low values 0.928 | locus YIL125W, strain kgd1, hits give low values 0.976 | locus YIR030C, strain dcg1, hits give low values 0.994 | locus YJL092W, strain hpr5, hits give low values 1.03 | locus YJL095W, strain BCK1 (second series), hits give low values 1.01 | locus YJL095W, strain BCK1, hits give low values 0.96 and 0.975 | locus YJL115W, strain asf1, hits give low values 1.02 | locus YJL129C, strain trk1, hits give low values 1.02 | locus YJL134W, strain LCB3, hits give low values 0.998 | locus YJL154C, strain vps35, hits give low values 1.01 | locus YJL164C, strain tpk1, hits give low values 1 | locus YJL166W, strain qcr8, hits give low values 1.04 | locus YJL168C, strain set2, hits give low values 0.982 | locus YJL187C, strain SWE1 (second series), hits give low values 0.985 | locus YJR043C, strain POL32, hits give low values 1.01 | locus YJR066W, strain TOR1, hits give low values 0.947

Source: PubChem BioAssay AID1159580 (chemical genetic matrix, 2015)
